# In PubChem BioAssay (NCATS):
# Results filed as inconclusive are left out. Calls of active or inactive are those of the source. Calls come from the whole dose curve; as a rule, active = well fitted curve in the direction sought with a large enough effect; inconclusive = small, poorly fitted or top-dose-only effect, or another doubt; inactive = no such curve, though single readings can be large; an effect the other way counts as inactive or inconclusive.
# Assays:
# [1] = Quantitative High-Throughput drug screen in 47 multiple myeloma cell lines against the NCATS MIPE library collection: KMM1_JCRB cell viability assay (AID 1918960); note: nearly all actives have a fitted effect of over 30% in size
# Summary of the method: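 ATP readout (CellTiter-Glo), 48 h drug incubation, 37 °C/5% CO2, 500 cells per well; normalisation to DMSO (100%) and media-only (0%) controls.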
# [2] = Quantitative High-Throughput drug screen in 47 multiple myeloma cell lines against the NCATS MIPE library collection: Karpas417_ECACC cell viability assay (AID 1918961); settings: Karpas417 myeloma viability, CellTiter-Glo ATP luminescence, 48 h; viability (% of DMSO): at 45.8 µM (top of the series)
# Summary of the method: (§1)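 Steps: seed 500 cells per well; pin-transfer MIPE 4.0 library; incubate 48 h at 37C, 5% CO2, humidified; add CellTiter-Glo, 5 min room temperature; read luminescence.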
# [3] = Quantitative High-Throughput drug screen in 47 multiple myeloma cell lines against the NCATS MIPE library collection: KHM11_PLB cell viability assay (AID 1918962); note: nearly all actives have a fitted effect of over 35% in size
# Summary of the method: (§2)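 Luminescent ATP measurement with CellTiter-Glo gives viability, scaled between DMSO-only wells (100%) and media-only wells (0%). Cells, 500 per well, faced library compounds for 48 hours at 37C.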
# [4] = Quantitative High-Throughput drug screen in 47 multiple myeloma cell lines against the NCATS MIPE library collection: JIM3_ECACC cell viability assay (AID 1918963; note: nearly all actives have a fitted effect of over 35% in size)
# Summary of the method: as §2
# [5] = Quantitative High-Throughput drug screen in 47 multiple myeloma cell lines against the NCATS MIPE library collection: JIM1_ECACC cell viability assay (AID 1918964)
# Summary of the method: (§3)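 Primary qHTS used for cherry-picking: cells at 500/well, library compounds for 48 h (37C, 5% CO2), luminescent ATP assay.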
# [6] = Quantitative High-Throughput drug screen in 47 multiple myeloma cell lines against the NCATS MIPE library collection: INA6_PLB cell viability assay (AID 1918965; note: nearly all actives have a fitted effect of over 55% in size)
# Summary of the method: as §1
# [7] = Quantitative High-Throughput drug screen in 47 multiple myeloma cell lines against the NCATS MIPE library collection: JJN3_DSMZ cell viability assay (AID 1918966; note: nearly all actives have a fitted effect of over 50% in size)
# Summary of the method: as §3
# [8] = Quantitative High-Throughput drug screen in 47 multiple myeloma cell lines against the NCATS MIPE library collection: H1112_PLB cell viability assay (AID 1918967; note: nearly all actives have a fitted effect of over 30% in size)
# Summary of the method: as §3
# [9] = Quantitative High-Throughput drug screen in 47 multiple myeloma cell lines against the NCATS MIPE library collection: Karpas25_ECACC cell viability assay (AID 1918968; note: nearly all actives have a fitted effect of over 35% in size)
# Summary of the method: as §3
# [10] = Quantitative High-Throughput drug screen in 47 multiple myeloma cell lines against the NCATS MIPE library collection: KMS12BM_JCRB cell viability assay (AID 1918971); note: nearly all actives have a fitted effect of over 35% in size
# Summary of the method: (§4)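 Approved and investigational drugs from MIPE 4.0 were added by pin tool to 500 cells per well. After 48 hours at 37C, ATP-based CellTiter-Glo luminescence indicated remaining viability.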
# [11] = Quantitative High-Throughput drug screen in 47 multiple myeloma cell lines against the NCATS MIPE library collection: KMS12PE_JCRB cell viability assay (AID 1918972); note: nearly all actives have a fitted effect of over 30% in size
# Summary of the method: as §1
# [12] = Quantitative High-Throughput drug screen in 47 multiple myeloma cell lines against the NCATS MIPE library collection: KMS26_JCRB cell viability assay (AID 1918975); note: nearly all actives have a fitted effect of over 45% in size
# Summary of the method: as §4
# [13] = Quantitative High-Throughput drug screen in 47 multiple myeloma cell lines against the NCATS MIPE library collection: MMM1_PLB cell viability assay (AID 1918976); note: nearly all actives have a fitted effect of over 35% in size
# Summary of the method: (§5)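 Inhibition of viability over 48 h was scored by ATP content (CellTiter-Glo) in 500-cell wells. Zero and full viability were defined by media-only and DMSO-only wells.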
# [14] = Quantitative High-Throughput drug screen in 47 multiple myeloma cell lines against the NCATS MIPE library collection: NCIH929_DSMZ cell viability assay (AID 1918978); note: nearly all actives have a fitted effect of over 35% in size
# Summary of the method: as §5
# [15] = Quantitative High-Throughput drug screen in 47 multiple myeloma cell lines against the NCATS MIPE library collection: MM1S_ATCC cell viability assay (AID 1918980); note: nearly all actives have a fitted effect of over 45% in size
# Summary of the method: as §5
# [16] = Quantitative High-Throughput drug screen in 47 multiple myeloma cell lines against the NCATS MIPE library collection: KMS20_JCRB cell viability assay (AID 1918973); note: nearly all actives have a fitted effect of over 45% in size
# Summary of the method: as §3
# [17] = Quantitative High-Throughput drug screen in 47 multiple myeloma cell lines against the NCATS MIPE library collection: KMS21BM_JCRB cell viability assay (AID 1918974); settings: ATP luminescence, 48 h; viability: at 45.8 µM (top of the series)
# Summary of the method: as §3
# [18] = Quantitative High-Throughput drug screen in 47 multiple myeloma cell lines against the NCATS MIPE library collection: OCIMY1_PLB cell viability assay (AID 1918979); note: nearly all actives have a fitted effect of over 35% in size
# Summary of the method: as §5
# [19] = Quantitative High-Throughput drug screen in 47 multiple myeloma cell lines against the NCATS MIPE library collection: KMS27_JCRB cell viability assay (AID 1918970); settings: KMS27 myeloma cells, CellTiter-Glo ATP viability, 48 h; viability (% of DMSO): at 45.8 µM (top of the series); note: nearly all actives have a fitted effect of over 30% in size
# Summary of the method: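 Each line is seeded at 500 cells per well and treated with library compounds for 48 hours under 37 °C, 5% CO2. CellTiter-Glo is then added for 5 min at room temperature before median relative luminescence is recorded.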
# Potency is the fitted concentration of half-maximal effect.
SMILES,Potency [1],Potency [2],Potency [3],Potency [4],Potency [5],Potency [6],Potency [7],Potency [8],Potency [9],Potency [10],Potency [11],Potency [12],Potency [13],Potency [14],Potency [15],Potency [16],Potency [17],Potency [18],Potency [19]
Cc1cccc(-c2[nH]c(C(C)(C)C)nc2-c2ccc3c(c2)OCO3)n1,3.72 µM (active),1.66 µM (active),1.18 µM (active),0.833 µM (active),6.62 µM (active),2.64 µM (active),14.8 µM (active),1.32 µM (active),0.526 µM (active),18.7 µM (active),3.72 µM (active),16.6 µM (active),16.6 µM (active),6.62 µM (active),16.6 µM (active),,,,
CC(=O)Nc1cccc(-n2c(=O)n(C3CC3)c(=O)c3c(Nc4ccc(I)cc4F)n(C)c(=O)c(C)c32)c1,0.0935 µM (active),0.0662 µM (active),0.0059 µM (active),0.187 µM (active),,0.0418 µM (active),,0.0469 µM (active),1.66 µM (active),,,inactive,7.43 µM (active),0.0187 µM (active),,0.0118 µM (active),0.0332 µM (active),0.0033 µM (active),
Cc1ccc(NC(=O)Nc2cc(C(F)(F)F)ccc2F)cc1Nc1ccc2c(c1)NC(=O)C2=Cc1ccc[nH]1,5.9 µM (active),2.09 µM (active),7.43 µM (active),4.18 µM (active),4.18 µM (active),4.18 µM (active),23.5 µM (active),11.8 µM (active),5.26 µM (active),26.4 µM (active),2.35 µM (active),37.2 µM (active),33.2 µM (active),4.18 µM (active),,5.9 µM (active),,23.5 µM (active),8.33 µM (active)
Cc1c(-c2cccc3c(CCCOc4cccc5ccccc45)c(C(=O)O)n(Cc4cccnc4)c23)c(COc2ccc(N3CCN([S+](=O)([O-])N(C)C)CC3)cc2)nn1C,inactive,inactive,20.9 µM (active),,inactive,16.6 µM (active),23.5 µM (active),20.9 µM (active),20.9 µM (active),23.5 µM (active),inactive,,,3.72 µM (active),23.5 µM (active),,,inactive,inactive
Cc1nc(NC(=O)N2CCC[C@@H]2C(N)=O)sc1-c1csc(C(C)(C)C)n1,1.05 µM (active),1.05 µM (active),3.72 µM (active),5.9 µM (active),1.32 µM (active),16.6 µM (active),6.62 µM (active),2.09 µM (active),,,4.69 µM (active),,0.935 µM (active),0.833 µM (active),6.62 µM (active),,1.05 µM (active),,2.35 µM (active)
